Here are results for three molecules from PubChem BioAssay (EPA / NIEHS).

Common to all, as to settings: mRNA level, 48 h; actives raise or lower the signal
Read-out in assay [1]: Lipoprotein lipase (LPL), LPL (gene 4023)
Put plainly: LTEA_HepaRG_LPL: Life Technologies and Expression Analysis (LTEA) Assay for Lipoprotein lipase (LPL) using HepaRG (AID 2283515). The essentials:
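Differentiated HepaRG cells, plated 48 h, then exposed 48 h in serum-free induction medium to 8 concentrations (top 100 uM, half-log steps) in 0.5% DMSO, duplicate. LPL mRNA measured by qRT-PCR, normalized to ACTB, GAPDH and POLR2A.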

Read-out in assay [2]: MicroRNA 122 (MIR122), gene 406906
Put plainly: LTEA_HepaRG_MIR122: Life Technologies and Expression Analysis (LTEA) Assay for MicroRNA 122 (MIR122) using HepaRG (AID 2283516). Also: the transcript read is the microRNA miR-122. The essentials: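 HepaRG plated 48 h, switched to serum-free induction medium, then treated in duplicate for 48 h (100 uM top, half-log steps, 0.5% DMSO vehicle). RNA isolated, qRT-PCR performed, concentration-response fitted both directions relative to DMSO.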

Read-out in assay [3]: matrix metalloproteinase-10 (MMP10), MMP10 (gene 4319)
Put plainly: LTEA_HepaRG_MMP10: Life Technologies and Expression Analysis (LTEA) Assay for matrix metalloproteinase-10 (MMP10) using HepaRG (AID 2283517). The essentials:
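Differentiated HepaRG cells in serum-free induction medium exposed 48 h in duplicate to 8-point half-log series up to 100 uM in 0.5% DMSO. mRNA quantified by qRT-PCR, normalised to ACTB, GAPDH, POLR2A; bidirectional fit versus DMSO.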

Read-out in another assay: MYC, MYC (gene 4609)
Put plainly: LTEA_HepaRG_MYC: Life Technologies and Expression Analysis (LTEA) Assay for MYC using HepaRG (AID 2283518). The method in brief: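 Cells are thawed, plated and cultured 48 h, then treated for 48 h with test chemicals (eight half-log concentrations from 100 uM, 0.5% DMSO vehicle). RNA is isolated and MYC expression quantified by qRT-PCR against three housekeeping genes.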

Read-out in assay [4]: matrix metalloproteinase-3 (MMP3), MMP3 (gene 4314)
Put plainly: LTEA_HepaRG_MMP3: Life Technologies and Expression Analysis (LTEA) Assay for matrix metalloproteinase-3 (MMP3) using HepaRG (AID 2283519). The essentials:
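HepaRG cells (~100,000/well) in serum-free induction medium were dosed in duplicate for 48 h with an 8-point half-log series from 100 uM, 0.5% DMSO. MMP3 mRNA was quantified by Fluidigm TaqMan qRT-PCR, normalized to three housekeeping genes.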

Read-out in assay [5]: Paternally Expressed 10 (PEG10), PEG10 (gene 23089)
The assay can be described thus: LTEA_HepaRG_PEG10: Life Technologies and Expression Analysis (LTEA) Assay for Paternally Expressed 10 (PEG10) using HepaRG (AID 2283520). The method in brief: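 HepaRG, 48 h post-plating → serum-free induction medium → 48 h chemical exposure (duplicate, 8-pt, max 100 uM, half-log, 0.5% DMSO) → lysis in RLT → TaqMan qRT-PCR for PEG10, ACTB/GAPDH/POLR2A normalisation.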

Read-out in assay [6]: Nuclear factor NF-kappa-B p105 subunit (Homo sapiens) (UniProt P19838)
The assay can be described thus: LTEA_HepaRG_NFKB1: Life Technologies and Expression Analysis (LTEA) Assay for Nuclear Factor Kappa B Subunit 1 (NFKB1) using HepaRG (AID 2283521).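 Also: TaqMan qRT-PCR transcript normalised to ACTB GAPDH and POLR2A housekeeping genes.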 The essentials:
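HepaRG, 48 h exposure; 8-pt half-log series from 100 uM in 0.5% DMSO; duplicates. Readout: NFKB1 mRNA by qRT-PCR (Fluidigm arrays), housekeeping-normalized. Gain/loss fit vs DMSO baseline.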

Read-out in assay [7]: Protein phosphatase 2A (PPP2R4), PTPA (gene 5524)
Put plainly: LTEA_HepaRG_PPP2R4: Life Technologies and Expression Analysis (LTEA) Assay for Protein phosphatase 2A (PPP2R4) using HepaRG (AID 2283522). The essentials: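 Readout is PPP2R4 transcript level by microfluidic qRT-PCR after 48 h chemical treatment of human HepaRG liver cells. Concentrations spanned 100 uM downward in half-log steps; gain or loss of signal was fitted relative to DMSO.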

Read-out in assay [8]: solute carrier (SLC22A1), SLC22A1 (gene 6580)
Put plainly: LTEA_HepaRG_SLC22A1: Life Technologies and Expression Analysis (LTEA) Assay for solute carrier (SLC22A1) using HepaRG (AID 2283524). The method in brief: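 Differentiated human HepaRG cells in serum-free induction medium, exposed 48 h in duplicate to 8-point half-log series from 100 µM top in 0.5% DMSO. SLC22A1 mRNA by TaqMan qRT-PCR normalized to ACTB, GAPDH, POLR2A; bidirectional fit versus DMSO.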

Read-out in assay [9]: NAD(P)H dehydrogenase [quinone] 1 (NQO1), NQO1 (gene 1728)
The assay can be described thus: LTEA_HepaRG_NQO1: Life Technologies and Expression Analysis (LTEA) Assay for NAD(P)H dehydrogenase [quinone] 1 (NQO1) using HepaRG (AID 2283526). The essentials: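 HepaRG, 48 h post-plating → serum-free induction medium → test chemical 48 h (duplicate, 100 uM top, half-log x8, 0.5% DMSO) → RNA isolation → qRT-PCR, ACTB/GAPDH/POLR2A normalization; bidirectional curve fit vs DMSO baseline.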

Read-out in assay [10]: Nuclear factor erythroid 2-related factor 2 (Homo sapiens) (UniProt Q16236)
The assay can be described thus: LTEA_HepaRG_NFE2L2: Life Technologies and Expression Analysis (LTEA) Assay for Nuclear factor erythroid 2-related factor 2 (NFE2L2) Transcription Factor using HepaRG (AID 2283527).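 Also: TaqMan qRT-PCR transcript level normalised to ACTB GAPDH and POLR2A housekeeping genes.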 The method in brief:
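Differentiated human HepaRG cells, serum-free induction medium, exposed 48 h in duplicate to eight half-log concentrations up to 100 uM in 0.5% DMSO. NFE2L2 mRNA by Fluidigm TaqMan qRT-PCR, normalised to ACTB, GAPDH, POLR2A; bidirectional change versus DMSO.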

Read-out in assay [11]: succinate dehydrogenase complex iron sulfur subunit B (SDHB), SDHB (gene 6390)
The assay can be described thus: LTEA_HepaRG_SDHB: Life Technologies and Expression Analysis (LTEA) Assay for succinate dehydrogenase complex iron sulfur subunit B (SDHB) using HepaRG (AID 2283528). The essentials:
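Readout is SDHB transcript level by qRT-PCR, normalised to three housekeeping genes and fitted bidirectionally against 0.5% DMSO vehicle. Human HepaRG cells were treated for 48 h at up to 100 uM.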

Read-out in assay [12]: Signal transducer and activator of transcription 3 (Homo sapiens) (UniProt P40763)
The assay can be described thus: LTEA_HepaRG_STAT3: Life Technologies and Expression Analysis (LTEA) Assay for Signal transducer and activator of transcription (STAT3) using HepaRG (AID 2283529). The essentials: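 Differentiated HepaRG cells, serum-free induction medium, dosed 48 h in duplicate, 8 half-log concentrations from 100 uM in 0.5% DMSO. STAT3 mRNA by qRT-PCR, normalised to ACTB, GAPDH, POLR2A; bidirectional fit versus DMSO.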

Read-out in assay [13]: solute carrier (SLCO1B1), SLCO1B1 (gene 10599)
Put plainly: LTEA_HepaRG_SLCO1B1: Life Technologies and Expression Analysis (LTEA) Assay for solute carrier (SLCO1B1) using HepaRG (AID 2283530). The essentials: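 Gain or loss of SLCO1B1 mRNA is fitted against the 0.5% DMSO vehicle in human HepaRG liver cells treated 48 h at up to 100 uM in half-log steps. Expression comes from qRT-PCR normalized to endogenous controls.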

Read-out in assay [14]: sulfotransferase 2A1 (SULT2A1), SULT2A1 (gene 6822)
Put plainly: LTEA_HepaRG_SULT2A1: Life Technologies and Expression Analysis (LTEA) Assay for sulfotransferase 2A1 (SULT2A1) using HepaRG (AID 2283531). The essentials: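 Cells were plated and cultured 48 h, switched to serum-free induction medium, then dosed in duplicate for 48 h (8 concentrations, max 100 uM). RNA was isolated and SULT2A1 expression measured by qRT-PCR; gain or loss of signal fitted relative to DMSO.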

Read-out in assay [15]: Transforming Growth Factor (TGFB1), TGFB1 (gene 7040)
Put plainly: LTEA_HepaRG_TGFB1: Life Technologies and Expression Analysis (LTEA) Assay for Transforming Growth Factor (TGFB1) Transporter using HepaRG (AID 2283533). The method in brief:
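Expression change of TGFB1 in human HepaRG cells is measured after a 48 h chemical exposure, up to 100 uM in 0.5% DMSO vehicle. Curves are fitted in both directions relative to the DMSO baseline.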

Read-out in the next assay: TIMP1, TIMP1 (gene 7076)
The assay can be described thus: LTEA_HepaRG_TIMP1: Life Technologies and Expression Analysis (LTEA) Assay for TIMP1 using HepaRG (AID 2283534).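 As to outcome: TaqMan qRT-PCR signal normalized to ACTB GAPDH and POLR2A housekeeping genes.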 The method in brief: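 We dosed human liver HepaRG cultures for 48 hours with up to 100 uM test chemical and measured TIMP1 expression by qRT-PCR. Activity in either direction is fitted relative to the 0.5% DMSO vehicle.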

Read-out in assay [16]: Transforming Growth Factor (TGFA), TGFA (gene 7039)
The assay can be described thus: LTEA_HepaRG_TGFA: Life Technologies and Expression Analysis (LTEA) Assay for Transforming Growth Factor (TGFA) using HepaRG (AID 2283532). The essentials: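 Differentiated HepaRG cells exposed 48 hours in serum-free induction medium, 0.5% DMSO vehicle, 8-point half-log series from 100 uM, in duplicate. TGFA mRNA by TaqMan qRT-PCR, normalised to ACTB, GAPDH, POLR2A; bidirectional fit versus DMSO.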

Read-out in assay [17]: Pyruvate Dehydrogenase Kinase 4 (PDK4), PDK4 (gene 5166)
Put plainly: LTEA_HepaRG_PDK4: Life Technologies and Expression Analysis (LTEA) Assay for Pyruvate Dehydrogenase Kinase 4 (PDK4) using HepaRG (AID 2283525). The essentials: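 HepaRG cells plated 48 h, then switched to serum-free induction medium and exposed in duplicate for 48 h to 8 half-log concentrations from 100 uM in 0.5% DMSO. PDK4 mRNA measured by qRT-PCR, normalized to ACTB, GAPDH and POLR2A; bidirectional fit versus DMSO.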

What is called AC50 is the midpoint of the concentration-response curve, whichever way the signal moves.

Molecules are shown by their SMILES. Calls of active or inactive are those of the source. The calls were made as follows: active = hit-call score of the fitted dose curve at least 0.9, where 1 is the maximum; inactive = score below 0.9.

Nuclear factor erythroid 2-related factor 2 (Homo sapiens), sequence (Q16236 whole entry, looked up): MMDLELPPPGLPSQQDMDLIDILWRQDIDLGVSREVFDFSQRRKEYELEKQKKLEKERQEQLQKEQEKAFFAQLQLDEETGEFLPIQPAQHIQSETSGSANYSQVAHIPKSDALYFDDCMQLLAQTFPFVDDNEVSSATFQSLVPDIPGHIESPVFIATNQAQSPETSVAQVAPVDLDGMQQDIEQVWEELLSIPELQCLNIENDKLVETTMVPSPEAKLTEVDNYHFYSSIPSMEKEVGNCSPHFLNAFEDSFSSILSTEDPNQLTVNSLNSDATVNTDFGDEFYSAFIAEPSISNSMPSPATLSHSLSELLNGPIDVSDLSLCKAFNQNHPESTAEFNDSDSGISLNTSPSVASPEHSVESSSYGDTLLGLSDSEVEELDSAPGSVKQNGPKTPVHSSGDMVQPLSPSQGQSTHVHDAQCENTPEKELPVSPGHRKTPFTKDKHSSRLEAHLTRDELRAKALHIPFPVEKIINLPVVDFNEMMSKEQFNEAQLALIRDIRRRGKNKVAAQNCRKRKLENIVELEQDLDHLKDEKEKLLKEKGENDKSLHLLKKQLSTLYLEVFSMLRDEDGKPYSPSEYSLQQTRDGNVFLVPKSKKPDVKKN
Signal transducer and activator of transcription 3 (Homo sapiens), sequence (P40763 whole entry, looked up): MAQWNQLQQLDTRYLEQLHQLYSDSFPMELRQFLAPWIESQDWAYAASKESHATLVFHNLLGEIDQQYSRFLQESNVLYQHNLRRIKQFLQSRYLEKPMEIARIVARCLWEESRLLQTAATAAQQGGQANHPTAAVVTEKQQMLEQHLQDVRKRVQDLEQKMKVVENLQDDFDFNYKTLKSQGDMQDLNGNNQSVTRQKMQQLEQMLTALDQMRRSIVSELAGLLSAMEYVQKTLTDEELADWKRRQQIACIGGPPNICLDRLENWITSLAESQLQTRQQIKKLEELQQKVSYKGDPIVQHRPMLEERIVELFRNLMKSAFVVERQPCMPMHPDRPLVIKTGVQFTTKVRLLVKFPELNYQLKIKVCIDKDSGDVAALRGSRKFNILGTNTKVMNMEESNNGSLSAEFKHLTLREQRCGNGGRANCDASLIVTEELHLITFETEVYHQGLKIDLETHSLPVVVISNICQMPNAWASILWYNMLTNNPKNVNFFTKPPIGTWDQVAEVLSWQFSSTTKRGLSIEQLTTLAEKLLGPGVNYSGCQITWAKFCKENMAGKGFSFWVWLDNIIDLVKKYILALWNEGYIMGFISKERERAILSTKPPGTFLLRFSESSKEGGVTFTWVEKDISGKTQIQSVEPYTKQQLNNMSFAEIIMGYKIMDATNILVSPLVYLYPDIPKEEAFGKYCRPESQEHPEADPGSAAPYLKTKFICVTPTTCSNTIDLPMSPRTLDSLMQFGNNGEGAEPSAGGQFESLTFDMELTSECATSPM
Nuclear factor NF-kappa-B p105 subunit (Homo sapiens), sequence (P19838 whole entry, looked up): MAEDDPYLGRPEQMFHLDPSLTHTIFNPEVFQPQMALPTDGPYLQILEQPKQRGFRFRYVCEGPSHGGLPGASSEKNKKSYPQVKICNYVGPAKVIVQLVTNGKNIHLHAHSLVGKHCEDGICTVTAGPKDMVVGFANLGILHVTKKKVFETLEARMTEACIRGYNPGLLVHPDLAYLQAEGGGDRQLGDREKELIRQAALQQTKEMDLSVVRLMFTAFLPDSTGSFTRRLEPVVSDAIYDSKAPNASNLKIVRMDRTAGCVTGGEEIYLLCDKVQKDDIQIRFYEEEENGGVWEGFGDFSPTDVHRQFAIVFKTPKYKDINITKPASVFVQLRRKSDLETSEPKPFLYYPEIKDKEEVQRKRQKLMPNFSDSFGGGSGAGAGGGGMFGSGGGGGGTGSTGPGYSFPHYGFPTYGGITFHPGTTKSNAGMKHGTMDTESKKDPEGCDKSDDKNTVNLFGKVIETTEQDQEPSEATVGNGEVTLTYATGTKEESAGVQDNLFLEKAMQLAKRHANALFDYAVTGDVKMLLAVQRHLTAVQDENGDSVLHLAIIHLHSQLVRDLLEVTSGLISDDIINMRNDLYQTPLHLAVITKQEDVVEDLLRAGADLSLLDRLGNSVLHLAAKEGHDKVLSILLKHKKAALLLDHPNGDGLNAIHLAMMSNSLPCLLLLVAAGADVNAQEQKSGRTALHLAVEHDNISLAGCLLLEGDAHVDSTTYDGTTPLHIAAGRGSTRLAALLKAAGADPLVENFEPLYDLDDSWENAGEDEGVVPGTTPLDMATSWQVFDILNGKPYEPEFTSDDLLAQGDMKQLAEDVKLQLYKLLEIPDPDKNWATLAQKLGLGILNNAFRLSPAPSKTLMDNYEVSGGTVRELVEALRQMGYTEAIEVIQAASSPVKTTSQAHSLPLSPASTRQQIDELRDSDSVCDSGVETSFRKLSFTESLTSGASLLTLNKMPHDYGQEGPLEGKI

For `CCOC(=O)O[C@H](C)OC(=O)c1ccc2c(c1)cc(C(=O)NC1CCN(C(C)C)CC1)n2Cc1cc(-c2ccc(Cl)s2)on1`, the outcome in assay [1] was “inactive”; in assay [2] it was “inactive”; in assay [3], “inactive”; with MYC, MYC (gene 4609), “inactive”; in assay [5], “inactive”; in assay [6], “inactive”. Moreover, the call in [7], in [8], in [9], in assay [10], in assay [11] and in assay [12] was inactive. The outcome in assay [13] is “inactive”; in [14] it was “inactive”; in assay [15] it was “inactive”; with TIMP1, TIMP1 (gene 7076), “inactive”. The AC50 in [4] was 47.2 µM (active).

Take `CN(C[C@@H](CC[N+]12CCC(C3CCCCC3)(CC1)CC2)c1ccc(Cl)c(Cl)c1)C(=O)c1cc(C(F)(F)F)cc(C(F)(F)F)c1`: the AC50 in [1] is 36 µM (active); in assay [2] it was 12.7 µM (active); in assay [3], 9.43 µM (active); in assay [5], 28.7 µM (active); in [7], 76.2 µM (active); in [8] it was 22.4 µM (active). Also, the AC50 in assay [11] is 68.8 µM (active); in assay [13], 33.9 µM (active); in [14], 68 µM (active); in assay [16], 50 µM (active); in assay [15], 12.3 µM (active); with TIMP1, TIMP1 (gene 7076), 68.7 µM (active). Also, the outcome in assay [4], in assay [9] and in assay [10] was inactive.

Take `CC(O)CC(C)(C)O` (centres undefined): the outcome is “inactive” in assay [1]; “inactive” in assay [2]; “inactive” with MYC, MYC (gene 4609); “inactive” in [4]; “inactive” in assay [5]; “inactive” in [7]. Moreover, the call in [8], in assay [17], in assay [9], in [10], in assay [11] and in assay [12] was inactive. In addition, the outcome in assay [13] is “inactive”; in assay [14], “inactive”; in [16] it was “inactive”; in assay [15] it was “inactive”; with TIMP1, TIMP1 (gene 7076) it was “inactive”.
